# “And” between values parts separate entries of the source, which are not always exact repeats. Identical values can stand only once. Inconclusive results are not listed. The source made the active and inactive calls. The call rests on the fitted dose curve; in most records, active means well fitted cell-killing curve with a large enough effect; inconclusive means small, poorly fitted or top-dose-only effect; inactive means flat fitted curve, though single readings scatter.
# Experiments:
# [1] = Cell Viability - LYMP2-007 (AID 979);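 further: cells exposed to compound for 24 h before reading; nearly all actives have a fitted effect of over 60% in size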
# Outline: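 AC50 values come from Hill-equation fits of luminescent intracellular ATP (CellTiter-Glo, 30 min, room temperature) following 24 h compound exposure at 37 C. Cells: LYMP2-007 lymphoblastoid line, 2500 per well, in complete culture medium.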
# [2] = Cell Viability - LYMP2-008 (AID 980); further: nearly all actives have a fitted effect of over 60% in size
# Outline: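 Cytotoxicity determined from ATP-dependent luciferase luminescence (CellTiter-Glo) following 24 h compound exposure of human lymphoblastoid LYMP2-008 cells at 37 C. Concentration-response data fitted to the Hill equation to give AC50.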
# [3] = Cell Viability - LYMP2-010 (AID 981); further: nearly all actives have a fitted effect of over 55% in size
# Outline: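 CellTiter-Glo ATP luminescence measured cytotoxicity after 24 h compound exposure at 37 C. LYMP2-010 cells were seeded at 2500/well, with tetraoctylammonium bromide as control; concentration-response curves gave AC50 values by the Hill equation.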
# [4] = Cell Viability - LYMP2-012 (AID 982);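 further: cellular ATP by luciferase luminescence where a drop means cytotoxicity; cells exposed to compound for one day before reading; nearly all actives have a fitted effect of over 55% in size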
# [5] = Cell Viability - LYMP2-014 (AID 983); further: nearly all actives have a fitted effect of over 50% in size
# Source text: NIH Chemical Genomics Center [NCGC]
# NIH Molecular Libraries Screening Centers Network [MLSCN]
# National Institutes of Environmental Health Sciences [NIEHS]
# National Toxicology Program [NTP]
# We have developed a 1536-well cell-based assay for quantitative high throughput screening (qHTS) against a number of cell lines to determine in vitro cytotoxicity of small molecules. This particular assay uses a human lymphoblastoid cell line (LYMP2-014) purchased from Coriell Institute for Medical Research.
# NCGC Assay Protocol Summary:
# The CellTiter-Glo luminescent cell viability assay (Promega) is a homogeneous method to measure the number of viable cells in culture. The end point readout of this assay is based on quantitation of intracellular ATP, an indicator of metabolic activity, using the luciferase reaction. Luciferase catalyzes the oxidation of beetle Luciferin to oxyluciferin and light in the presence of ATP. The luminescent signal is proportional to amount of ATP present.
# Using the CellTiter-Glo luminescent cell viability assay, the amount of cellular ATP was measured in the lymphoblastoid cell line with complete culture medium following compound treatment for 24 hours. The assay was performed in opaque white Kalypsys 1536-well plates. In the screen, tetraoctylammonium bromide was used as positive control. Library compounds were measured for their ability to cause acute toxicity in the cell line, as reflected by a decrease in intracellular ATP levels, in a concentration-dependent manner. […] AC50 values were determined from concentration-response data modeled with the standard Hill equation.
# qHTS protocol for CellTiter Glo lymphoblastoid cellular assay
# [Step] [Parameter] [Value] [Description]
# 1. Reagent; 5 uL; 2500 lymphoblastoid cells/well
# 2. Time; 5 hr; 37 C incubation
# 4. Controls; 23 nL; Tetraoctylammonium bromide 6.4pM to 92 uM
# 5. Time; 24 hr; 37 C incubation
# 6. Reagent; 5 uL; CellTiter Glo reagent
# 7. Time; 30 min; Room Temperature
# 8. Detection; Luminescence; Viewlux plate reader
# Keywords: cell viability, cytotoxicity, lymphoblastoid cell line, luminescence, NTPHTS, NTPHTS_NCGC, NIEHS, DSSTox, MLSMR, MLSCN, NIH Roadmap, qHTS, NCGC
# [6] = Cell Viability - LYMP2-016 (AID 984); further: nearly all actives have a fitted effect of over 55% in size
# Outline: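 Acute toxicity in a Coriell human lymphoblastoid line is scored as loss of intracellular ATP over 24 h of treatment in complete medium. CellTiter-Glo signal is fitted across concentrations with the Hill equation to give AC50.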
# [7] = Cell Viability - LYMP2-018 (AID 985); further: nearly all actives have a fitted effect of over 50% in size
# Outline: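 Viability read as CellTiter-Glo luminescence (cellular ATP) after 24 hr compound exposure at 37 C of 2500 LYMP2-018 lymphoblastoid cells/well, pre-plated 5 hr. Hill-equation modelling gave AC50.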
# [8] = Cell Viability - LYMP2-020 (AID 986); further: nearly all actives have a fitted effect of over 55% in size
# Outline: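 Cytotoxicity in qHTS format: luminescent ATP readout from CellTiter-Glo after 24 h compound exposure at 37 C in complete medium. LYMP2-020 lymphoblastoid cells were seeded at 2500/well; concentration-response data fitted to the Hill equation for AC50.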
# [9] = Cell Viability - LYMP2-022 (AID 987); further: nearly all actives have a fitted effect of over 55% in size
# Outline: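 Cytotoxicity read as decreased cellular ATP (CellTiter-Glo luminescence, 30 min room temperature) after 24 hours compound exposure of 2500 lymphoblastoid LYMP2-022 cells/well at 37 C. Concentration-response data fitted with standard Hill equation for AC50.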
# [10] = Cell Viability - LYMP2-024 (AID 988); further: nearly all actives have a fitted effect of over 60% in size
# Outline: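 Cytotoxicity was taken as a decrease in ATP (CellTiter-Glo luminescence) after 24 hr compound exposure at 37 C of LYMP2-024 lymphoblastoid cells, 2500 cells/well. Concentration-response data were fitted to the Hill equation to give AC50.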
# Potency means the concentration at half of the fitted maximal effect.
SMILES,Potency [1],Potency [2],Potency [3],Potency [4],Potency [5],Potency [6],Potency [7],Potency [8],Potency [9],Potency [10]
CNC(=O)Oc1cccc2ccccc12,inactive,inactive,inactive,inactive,inactive,inactive,inactive,inactive,inactive,inactive
CCCCCCCCCCCC[N+](C)(C)CCOc1ccccc1,25.1 µM (active),25.1 µM (active),39.8 µM (active),39.8 µM (active),39.8 µM (active),31.6 µM (active),39.8 µM (active),39.8 µM (active),39.8 µM (active),39.8 µM (active)
CC[n+]1c(-c2ccccc2)c2cc(N)ccc2c2ccc(N)cc21,12.6 µM (active),10 µM (active),12.6 µM (active),7.94 µM (active),10 µM (active),15.8 µM (active),10 µM (active),15.8 µM (active),7.94 µM (active),12.6 µM (active)
Oc1ccc(Cl)cc1Cc1cc(Cl)ccc1O,–,–,–,–,–,–,–,39.8 µM (active),–,–
COP(=O)(OC)OC=C(Cl)Cl,inactive,inactive,inactive,inactive,inactive,inactive,inactive,inactive,inactive,inactive
Oc1ccc(Cl)cc1Sc1cc(Cl)ccc1O,39.8 µM (active),–,39.8 µM (active),31.6 µM (active),–,–,39.8 µM (active),39.8 µM (active),–,–
Oc1c(Br)cc(Br)cc1Br,inactive,inactive,inactive,inactive,inactive,inactive,inactive,inactive,inactive,inactive
CN(C)C(=S)SSC(=S)N(C)C,0.316 µM (active),0.251 µM (active),0.251 µM (active),0.199 µM (active),0.199 µM (active),0.316 µM (active),0.199 µM (active),0.398 µM (active),0.158 µM (active),0.251 µM (active)
C[C@@H]1C[C@@H]([C@H](O)CC2CC(=O)NC(=O)C2)C(=O)[C@@H](C)C1,–,–,1 µM (active),631 nM (active) and 794 nM (active),–,–,1 µM (active),0.794 µM (active),794 nM (active) and 1 µM (active),0.794 µM (active)
O=C(CCl)c1ccc(Cl)cc1Cl,5.01 µM (active),7.94 µM (active),2.51 µM (active),3.16 µM (active),5.01 µM (active),5.01 µM (active),3.16 µM (active),5.01 µM (active),2 µM (active),2.51 µM (active)
COC(=O)C1=C(C)NC(C)=C(C(=O)OC)C1c1ccccc1[N+](=O)[O-],39.8 µM (active),–,39.8 µM (active),–,–,–,–,–,50.1 µM (active),39.8 µM (active)

# Reference: PubChem BioAssay (NCATS)
